Screens: PubChem BioAssay, several laboratories
MT1-MMP txn act: MT1-MMP promoter reporter activation – cell-based, luciferase luminescence, primary screen. activation factor at 10 µM. actives 0.16% (n = 86,000). HT1080 MT1-MMP promoter luciferase reporter, overnight; stronger effect = higher value;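 active = activation factor of at least 2 for MT1-MMP transcription at 10 µM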
PostGolgi yeast: phenotypic screen on post-Golgi transport, primary screen; post-Golgi transport phenotypic cell assay; inhibition, % at 10 µM; actives 0.9% (n = 98,000); AID 739, 2007;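 note: yeast cells grown in 1536-well plates; yeast grown about 18 h at 30C before absorbance read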
PostGolgi ctrl: growth inhibition of yeast control strain, primary screen, counter-screen for post-Golgi transport modulator project; efflux-deficient yeast background strain, growth absorbance A615, 16 h; inhibition, % at 10 µM; actives 5% (n = 98,000); AID 738, 2007
Measles CPE: compounds protecting cells from measles virus cytopathic effect, primary screen, measles RdRp inhibitor project, single point, MLSMR library, absorbance; protection (pct of control), % at 4 µM; Measles virus-infected cells, CPE protection; AID 841, 2007; actives 1.5% (n = 140,000); in the data active = protection mostly above about 24%, no sharp cut-off; inactive = mostly below about 26%
Numbers without * were called inactive. Rows were chosen to be rich in hits. Some 5.3% of all compounds tested hit in one or more screens of this group. Cut-off read from the data, not from the text of the source, unless noted: active = inhibition above about 30%; inactive = the rest.

Results for O=C(CSc1nc2sc3c(c2c(=O)n1-c1ccccc1)CCCC3)NCc1ccco1 ?
MT1-MMP txn act: 1; PostGolgi yeast: -1; PostGolgi ctrl: 32*; Measles CPE: 27

Results for C/C(=N\Nc1nc(Cl)c(Cl)cc1Cl)c1ccc(S(=O)(=O)NCc2ccco2)cc1 ?
Measles CPE: 13

What do the screens show for `CC1CC1c1ccc(/C=C(\C#N)C(=O)Nc2cccc(Cl)c2Cl)o1` (centres undefined)?
Measles CPE: 7

Results for CCc1ccc(NC(=O)C(=O)NCCN2CCN(C(=O)c3ccco3)CC2)cc1 ?
MT1-MMP txn act: 1.1; Measles CPE: 10

How did Cn1c(=O)c2c(nc(OCc3cccnc3)n2Cc2c(F)cccc2Cl)n(C)c1=O do in these assays?
MT1-MMP txn act: 1.1; PostGolgi yeast: -4; PostGolgi ctrl: 30*; Measles CPE: 2

How did N/C(Cc1ccc(Cl)c(Cl)c1)=N\OC(=O)c1cccs1 do in these assays?
PostGolgi yeast: 19; PostGolgi ctrl: 79*; Measles CPE: 9

How did CCCN(Cc1cc2ccc(C)cc2[nH]c1=O)S(=O)(=O)c1ccccc1 do in these assays?
MT1-MMP txn act: 1; PostGolgi yeast: 8; PostGolgi ctrl: 36*; Measles CPE: 16

What do the screens show for `CCOc1ccc(S(=O)(=O)Nc2nc3ccccc3nc2Nc2ccc(N3CCOCC3)cc2)cc1`?
Measles CPE: 12

Results for O=C1C=C(Nc2ccc(Cl)cc2)CC(c2ccco2)C1 (centres undefined) ?
MT1-MMP txn act: 1.1; Measles CPE: 7

Results for COc1cccc(CNC(=O)C(c2ccc(Cl)cc2)C(C)C)c1 (centres undefined) ?
Measles CPE: 9

What do the screens show for `COc1ccc(-c2ccc(=O)n(Cc3cc(=O)n4ccccc4n3)n2)cc1`?
MT1-MMP txn act: 1; PostGolgi yeast: 24; PostGolgi ctrl: 6; Measles CPE: 32*

How did COc1cccc(=O)c2c(C)n(C)c(C)c12 do in these assays?
MT1-MMP txn act: 1.1; PostGolgi yeast: -4; PostGolgi ctrl: 7; Measles CPE: 5

Results for CC(C(=O)N1CCN(C2c3ccccc3-c3ccccc32)CC1)N1C(=O)c2ccccc2C1=O (centres undefined) ?
Measles CPE: 3

How did CCc1ccc2[nH]c(=O)c(C(c3nnnn3CC3CCCO3)N3CCN4CCCC4C3)cc2c1 (centres undefined) do in these assays?
MT1-MMP txn act: 1.1; PostGolgi yeast: -12; PostGolgi ctrl: 30*; Measles CPE: 14

What do the screens show for `COc1ccccc1-c1noc(-c2ccccc2C(=O)Nc2ccccc2)n1`?
MT1-MMP txn act: 1.1; PostGolgi yeast: 7; PostGolgi ctrl: 27; Measles CPE: 16

What do the screens show for `CC(C)Sc1oc(-c2ccco2)nc1S(=O)(=O)c1ccccc1`?
MT1-MMP txn act: 1.1; PostGolgi yeast: -6; PostGolgi ctrl: 41*; Measles CPE: 30*

Results for CC(C)N1C(=O)/C(=C/c2nc3ccccc3c(=O)n2-c2ccccc2)c2ccccc21 ?
PostGolgi yeast: -3; PostGolgi ctrl: 31*; Measles CPE: 4

Results for COc1cccc(-c2cc(C(=O)N3CCCc4ccccc43)no2)c1 ?
MT1-MMP txn act: 1.3; PostGolgi yeast: 1; PostGolgi ctrl: 35*; Measles CPE: 15

Results for CC(=O)N1CC=CC1(C)C(=O)NCC1CC1 (centres undefined) ?
MT1-MMP txn act: 0.9

What do the screens show for `COC(=O)c1ccc(C(NC(=O)OCc2ccccc2)/C(C)=C/[C@@H](C)C(=O)N2CCN(C)CC2)cc1` (some centres undefined)?
MT1-MMP txn act: 1.1

What do the screens show for `CC(C)c1ccc(CN(C(=O)C2COc3ccccc3O2)C2CCS(=O)(=O)C2)cc1` (centres undefined)?
MT1-MMP txn act: 1.2; PostGolgi yeast: 1; PostGolgi ctrl: 63*; Measles CPE: 5

How did CC(C)NC(=O)CSc1nncn1-c1ccccc1 do in these assays?
MT1-MMP txn act: 1; PostGolgi yeast: 4; PostGolgi ctrl: 33*; Measles CPE: 6

How did Cc1cccc(NC(=O)C2CCCN2C(=O)OCC(C)C)c1 (centres undefined) do in these assays?
MT1-MMP txn act: 1.2; PostGolgi yeast: -4; PostGolgi ctrl: 6; Measles CPE: 15

What do the screens show for `CCN(CC(=O)NC(C)(C)C)C(=O)CCl`?
Measles CPE: 5

How did COc1ccc(-c2c3c(nc4sc5c(Cl)nc(C)nc5c24)CCC3)cc1 do in these assays?
PostGolgi yeast: 8; PostGolgi ctrl: 10; Measles CPE: 3

Results for Cc1ccc(S(=O)(=O)N2CCCC2C(=O)Nc2nc3ccccc3s2)cc1 (centres undefined) ?
MT1-MMP txn act: 1.2; PostGolgi yeast: -11; PostGolgi ctrl: 44*; Measles CPE: 4

What do the screens show for `Cn1cc([N+](=O)[O-])c(C(=O)Nc2cc(Oc3cccnc3)cc([N+](=O)[O-])c2)n1`?
PostGolgi yeast: 3; PostGolgi ctrl: 21; Measles CPE: 2
